In PubChem BioAssay (NCI) one finds growth data, which are given here for 8 compounds.

Test systems include NCI-H23 lung; NCI-H226 lung; NCI-H322M lung; NCI-H460 lung; HOP-92 NSCLC; NCI-H522 lung; A549/ATCC NSCLC; 786-0 renal; COLO 205 colon; DU-145 prostate; K-562 leukemia; MALME-3M melanoma; MDA-MB-231 breast; RXF 393 renal; SF-268 CNS; SF-295 CNS; SF-539 CNS; UACC-257 melanoma; M14 melanoma.
Common to all, as to assay: NCI-60 one-dose screen, 48 h (100 = growth as untreated, 0 = no growth, -100 = all killed)
Details in all cases: 10 µM unless noted

Structures are written as SMILES. The panel holds about 83,000 compounds, 20% with a hit somewhere; the sample as a whole holds those more often.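 For each line, cells grew in 96-well plates with the test compound present at a single concentration for 48 hours.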 Unmarked numbers belong to inactive results. Activity calls are given as the source filed them. The calls were made as follows: active = growth percent below 10; inactive = the rest.

Regarding `Cc1ccc(C(=O)CSc2nc(-c3ccc(Br)cc3)c(C#N)c(=O)[nH]2)cc1`, the growth in the test on NCI-H23 lung was 92.6%; with NCI-H226 lung, 101%; in the test on NCI-H322M lung it was 100%; with NCI-H460 lung, 102%; with HOP-92 NSCLC, 92.2%; with NCI-H522 lung it was 90%. Besides, the growth was 101% with A549/ATCC NSCLC; 98.7% with 786-0 renal; 102% in the test on COLO 205 colon; 104% with DU-145 prostate; 53.3% in the test on K-562 leukemia; 93% in the test with MALME-3M melanoma. In addition, the growth in the test with MDA-MB-231 breast was 96.4%; with RXF 393 renal it was 99.1%; in the test on SF-268 CNS it was 97.5%; with SF-295 CNS it was 106%; in the test on SF-539 CNS it was 94.8%; in the test with UACC-257 melanoma it was 98.7%. Besides, in the test on M14 melanoma, the growth was 92.7%.
With `COc1ccc(Cl)cc1NC(=O)C(Br)C(Br)C(=O)O` (configuration not stated), the growth is 67% with NCI-H23 lung; 70.9% in the test on NCI-H226 lung; 61.5% with NCI-H322M lung; 111% with NCI-H460 lung; 53.5% in the test on HOP-92 NSCLC; -43.5% (active) in the test on NCI-H522 lung. Besides, the growth in the test on A549/ATCC NSCLC is 115%; in the test on 786-0 renal, 102%; with COLO 205 colon, 105%; with DU-145 prostate, 97.2%; in the test with K-562 leukemia, -27% (active); with MALME-3M melanoma, 46.2%. The growth is 46.2% with MDA-MB-231 breast; 44.4% in the test on RXF 393 renal; 19.7% with SF-268 CNS; 99.8% in the test on SF-295 CNS; 77.7% with SF-539 CNS; 60.8% with UACC-257 melanoma. Besides, in the test on M14 melanoma, the growth is 75.9%.
As for `c1c[nH]c(CNC2CCCCC2)c1`, the growth with NCI-H23 lung is 97.7%; in the test on NCI-H226 lung, 102%; in the test with NCI-H322M lung it was 104%; in the test with NCI-H460 lung it was 105%; in the test on HOP-92 NSCLC, 72.9%; in the test with NCI-H522 lung, 109%. In addition, the growth is 103% in the test with A549/ATCC NSCLC; 112% in the test on 786-0 renal; 115% in the test with COLO 205 colon; 106% with DU-145 prostate; 103% in the test with K-562 leukemia; 106% in the test with MALME-3M melanoma. Also, the growth in the test on MDA-MB-231 breast is 129%; in the test on RXF 393 renal, 119%; with SF-268 CNS, 101%; with SF-295 CNS, 105%; in the test with SF-539 CNS it was 114%; in the test on UACC-257 melanoma, 119%. Moreover, in the test on M14 melanoma, the growth was 104%.
Turning to `Cn1cc(-c2csc(-c3cccc(F)c3)n2)c2cccnc21`, the growth in the test on NCI-H23 lung is -62.7% [100 µM] (active); in the test with NCI-H226 lung, -14.4% [100 µM] (active); in the test on NCI-H322M lung, -22% [100 µM] (active); in the test on NCI-H460 lung it was -59.6% [100 µM] (active); in the test on HOP-92 NSCLC, -59.6% [100 µM] (active); in the test with NCI-H522 lung, -27.6% [100 µM] (active). Further, the growth with A549/ATCC NSCLC is 1% [100 µM] (active); in the test on 786-0 renal, -81.6% [100 µM] (active); in the test on COLO 205 colon it was -66.5% [100 µM] (active); in the test with DU-145 prostate, -62.7% [100 µM] (active); with K-562 leukemia, 2.45% [100 µM] (active); in the test on MALME-3M melanoma it was -39.1% [100 µM] (active). The growth was -50.1% [100 µM] (active) in the test on MDA-MB-231 breast; -30.7% [100 µM] (active) with RXF 393 renal; -40.5% [100 µM] (active) in the test with SF-268 CNS; -51.9% [100 µM] (active) with SF-295 CNS; -74.9% [100 µM] (active) in the test on SF-539 CNS; -37.6% [100 µM] (active) in the test with UACC-257 melanoma. Also, in the test with M14 melanoma, the growth was -77.2% [100 µM] (active).
`CCn1c(C)nc2cc(C(N)=O)ccc21`: the growth with NCI-H23 lung is 94.3%; with NCI-H226 lung, 89.9%; in the test with NCI-H322M lung it was 86.8%; in the test on NCI-H460 lung, 101%; in the test with HOP-92 NSCLC, 90.7%; in the test with NCI-H522 lung it was 90.7%. Moreover, the growth was 104% with A549/ATCC NSCLC; 96.3% in the test with 786-0 renal; 120% with COLO 205 colon; 110% in the test with DU-145 prostate; 102% in the test with K-562 leukemia; 96.4% with MALME-3M melanoma. Further, the growth is 113% in the test on MDA-MB-231 breast; 93.4% with RXF 393 renal; 104% in the test on SF-268 CNS; 238% in the test with SF-295 CNS; 96.4% in the test with SF-539 CNS; 87.9% in the test on UACC-257 melanoma. In addition, the growth with M14 melanoma is 95.5%.
For `CC(C)Sc1nc(NNC(N)=S)c(C#N)c(-c2ccc(F)cc2)n1`, the growth in the test with NCI-H23 lung is 102%; with NCI-H226 lung, 94.7%; in the test on NCI-H322M lung, 99.1%; in the test on NCI-H460 lung, 102%; with HOP-92 NSCLC, 70.2%; with NCI-H522 lung it was 85.2%. Moreover, the growth was 92.5% with A549/ATCC NSCLC; 90.5% in the test with 786-0 renal; 106% in the test with COLO 205 colon; 110% in the test with DU-145 prostate; 92.5% in the test on K-562 leukemia; 117% in the test with MALME-3M melanoma. The growth was 98% with MDA-MB-231 breast; 101% in the test with RXF 393 renal; 101% with SF-268 CNS; 93.7% in the test on SF-295 CNS; 91.7% in the test on SF-539 CNS; 101% with UACC-257 melanoma. Besides, the growth with M14 melanoma is 104%.
As for `O=c1[nH]ccc2nc(N3CCC(O)CC3)nc(Nc3ccc(N4CCOCC4)cc3)c12`, the growth in the test with NCI-H23 lung was 58.2%; in the test on NCI-H226 lung it was 45.7%; in the test on NCI-H322M lung it was 83.7%; in the test on NCI-H460 lung, 36.2%; in the test with HOP-92 NSCLC it was 2.14% (active); in the test with NCI-H522 lung, 75.1%. Also, the growth is 29.8% with A549/ATCC NSCLC; 77.2% with 786-0 renal; -1.79% (active) with COLO 205 colon; 59.8% in the test on DU-145 prostate; 70.1% in the test on K-562 leukemia; 28.4% in the test with MALME-3M melanoma. Also, the growth in the test with MDA-MB-231 breast was 64.3%; in the test on RXF 393 renal, 15.6%; with SF-268 CNS, 61.9%; in the test on SF-295 CNS, 108%; in the test on SF-539 CNS, 28.7%; in the test with UACC-257 melanoma, 53.2%. In addition, in the test with M14 melanoma, the growth is 41.4%.
As for `CCN1C(=O)N(CC)C2C1NN=c1s/c(=C\c3cccs3)c(=O)n12` (configuration not stated), the growth with NCI-H23 lung was 36.4%; in the test on NCI-H226 lung it was 79%; in the test on NCI-H322M lung it was 42.7%; in the test with NCI-H460 lung it was 8.1% (active); in the test on HOP-92 NSCLC, 64.1%; in the test on NCI-H522 lung it was -9.67% (active). Also, the growth in the test with A549/ATCC NSCLC was 25.3%; in the test with 786-0 renal, 28.5%; with COLO 205 colon, -6.95% (active); in the test with DU-145 prostate, 10.4%; in the test on K-562 leukemia, 14.5%; in the test on MALME-3M melanoma it was 49.1%. The growth in the test on MDA-MB-231 breast was 7.14% (active); with RXF 393 renal it was 11.5%; in the test with SF-268 CNS, 59.3%; in the test on SF-295 CNS it was 19.3%; in the test with SF-539 CNS it was -3.34% (active); with UACC-257 melanoma it was 74.4%. Moreover, the growth in the test with M14 melanoma was 8.36% (active).
